This is an account of results in PubChem BioAssay (Tox21).

The structures appear in SMILES notation. Values joined by “and” are separate entries in the source; they are usually repeats but may differ in a detail not shown here. Identical values can stand only once. Results filed as inconclusive are left out. Some structures have more than one record in an assay (separate samples or runs), and their calls can disagree. Active and inactive are the calls of the source. Unless noted, calls come from the whole dose curve; as a rule, active = well fitted curve in the direction sought with a large enough effect in the repeat runs; inconclusive = weak or mixed curves; inactive = no such curve, though single readings can be large; an effect the other way counts as inactive or inconclusive.

Experiment [1] in a line: qHTS assay to test for compound auto fluorescence at 535 nm (green) in HEK293 cells (AID 720680). A general note: In qHTS, concentration-response curves come from the screen itself.
Experiment [2] can be described thus: qHTS assay to test for compound auto fluorescence at 460 nm (blue) in HEK293 cell free culture (AID 720681). The method, boiled down:
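Test compounds were pinned into cell-free culture medium (DMEM with 10% FBS) and fluorescence was read directly at Ex/Em 405/460 nm. Signals were expressed as fluorescence equivalents of triamterene, with DMSO vehicle as control.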

Experiment [3] can be described thus: qHTS assay to test for compound auto fluorescence at 535 nm (green) in HEK293 cell free culture (AID 720682). The method, boiled down:
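No cells present: wells hold DMEM supplemented with 10% FBS, into which compound or vehicle is pinned. Green emission is then recorded (485 nm excitation, 535 nm emission) and scaled to fluorescein.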

Experiment [4] in a line: qHTS assay to test for compound auto fluorescence at 590 nm (red) in HEK293 cell free culture (AID 720683). The method, boiled down:
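Tox21 10K library compounds were pinned into cell-free DMEM with 10% FBS and fluorescence was read at excitation 540 nm. Activity is expressed as Rose Bengal sodium equivalency.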

A short description of experiment [5]: qHTS assay to test for compound auto fluorescence at 590 nm (red) in HepG2 cell free culture (AID 720684). Summed up:
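Readout: intrinsic compound fluorescence at 590 nm emission after 540 nm excitation, scaled to Rose Bengal sodium. Matrix was cell-free MEM with 10% FBS; DMSO vehicle wells served as control.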

A short description of experiment [6]: qHTS assay to test for compound auto fluorescence at 460 nm (blue) in HepG2 cell free culture (AID 720685). Summed up: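 Cell-free plates of MEM plus 10% FBS received 23 nL compound or DMSO vehicle; blue-channel (405/460 nm) intensity scored against triamterene as reference fluorophore.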
Experiment [7] can be described thus: qHTS assay to test for compound auto fluorescence at 535 nm (green) in HepG2 cell free culture (AID 720686).
The nature of experiment [8]: qHTS assay to test for compound auto fluorescence at 460 nm (blue) in HepG2 cells (AID 720687). The method, boiled down: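 Cells (2,000/well in MEM with 10% FBS) attached overnight at 37 C, then were exposed to compound or DMSO for 1 hr at 37 C, 5% CO2. Fluorescence read at Ex/Em 405/460 nm, expressed as triamterene-equivalent signal.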
Experiment [9] deals with Glucocorticoid receptor (Homo sapiens) (UniProt P04150). As to the kind of experiment: qHTS assay to identify small molecule agonists of the glucocorticoid receptor (GR) signaling pathway (AID 720691; active = well fitted activation curve with a large enough effect in the signal ratio in the repeat runs, not every such curve was filed as active; the % refers to the signal ratio). To be noted: GR-bla HeLa, beta-lactamase reporter ratio, 18 h; activation: at 62.4 µM (top of the series) unless noted. Summed up:
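Steps: seed GR-bla HeLa cells, incubate 4 h at 37 C/5% CO2; pin-transfer DMSO-dissolved compounds; incubate 18 h at 37 C; add LiveBLAzer B/G FRET substrate; after 2 h at room temperature, measure fluorescence.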

Experiment [10] has the same target. The experiment is described as follows: qHTS assay to identify small molecule antagonists of the glucocorticoid receptor (GR) signaling pathway (AID 720692; active = well fitted inhibition curve with a large enough effect in the signal ratio in the repeat runs, not every such curve was filed as active; the % refers to the signal ratio; note: potency is the fitted concentration of half-maximal effect). Summed up:
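Antagonism was scored as loss of dexamethasone-driven (5 nM final) reporter signal in HeLa cells bearing a glucocorticoid response element–beta-lactamase construct, after 18 h compound exposure at 37 C and 2 h FRET substrate loading.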

Experiment [11] can be described thus: qHTS assay for identifying genotoxic compounds that show differential cytotoxicity against isogenic chicken DT40 cell lines with known DNA damage response pathways - Rev3 mutant cell line (AID 743014). Note: nearly all actives have a fitted effect of over 55% in size. Note: potency is the fitted concentration of half-maximal effect.
A short description of experiment [12]: qHTS assay for identifying genotoxic compounds that show differential cytotoxicity against isogenic chicken DT40 cell lines with known DNA damage response pathways - Rad54/Ku70 mutant cell line (AID 743015). Note: nearly all actives have a fitted effect of over 60% in size. Note: potency is the fitted concentration of half-maximal effect.
Experiment [13] can be described thus: qHTS assay to identify small molecule antagonists of the androgen receptor (AR) signaling pathway - cell viability counter screen (AID 743033; note: nearly all actives have a fitted effect of over 45% in size; note: potency is the fitted concentration of half-maximal effect).
Experiment [14] in a line: qHTS assay to identify small molecule antagonists of the androgen receptor (AR) signaling pathway using the MDA cell line - cell viability counter screen (AID 743041; note: nearly all actives have a fitted effect of over 45% in size). Summed up: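 qHTS viability read-out; MDA-kb2 AR-luc; R1881-stimulated; 16 h exposure at 37C, 0% CO2; CellTiter-Fluor, 30 min; fluorescence intensity.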
Experiment [15] is described as follows: qHTS assay to identify small molecule antagonists of the glucocorticoid receptor (GR) signaling pathway - cell viability counter screen (AID 720693). Note: nearly all actives have a fitted effect of over 55% in size.
A short description of experiment [16]: qHTS assay for identifying genotoxic compounds that show differential cytotoxicity against isogenic chicken DT40 cell lines with known DNA damage response pathways - wild type cell line (AID 743012). Note: nearly all actives have a fitted effect of over 60% in size. Note: potency is the fitted concentration of half-maximal effect. The method, boiled down:
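Cytotoxicity in repair-proficient parental chicken DT40 cells serves as the comparator for Rad54/Ku70- and Rev3-deficient lines. Cells were exposed to compounds for 40 h at 37 C/5% CO2, and ATP-based luminescence (CellTiter-Glo) measured viability.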

In experiment [17] the target is Androgen receptor (Homo sapiens) (UniProt P10275). As to the kind of experiment: qHTS assay to identify small molecule agonists of the androgen receptor (AR) signaling pathway (AID 743036; active = well fitted activation curve with a large enough effect in the signal ratio in the repeat runs, with a control signal flat, not every such curve was filed as active; the % refers to the signal ratio). The method, boiled down: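 Quantitative HTS of the Tox21 10K library in HEK293 cells bearing a stably integrated UAS-controlled beta-lactamase reporter. Compound exposure lasted 16 h at 37C. Reporter activity was detected by FRET substrate fluorescence after 2 h at room temperature.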
Chain of Androgen receptor (Homo sapiens) (P10275 whole entry, looked up): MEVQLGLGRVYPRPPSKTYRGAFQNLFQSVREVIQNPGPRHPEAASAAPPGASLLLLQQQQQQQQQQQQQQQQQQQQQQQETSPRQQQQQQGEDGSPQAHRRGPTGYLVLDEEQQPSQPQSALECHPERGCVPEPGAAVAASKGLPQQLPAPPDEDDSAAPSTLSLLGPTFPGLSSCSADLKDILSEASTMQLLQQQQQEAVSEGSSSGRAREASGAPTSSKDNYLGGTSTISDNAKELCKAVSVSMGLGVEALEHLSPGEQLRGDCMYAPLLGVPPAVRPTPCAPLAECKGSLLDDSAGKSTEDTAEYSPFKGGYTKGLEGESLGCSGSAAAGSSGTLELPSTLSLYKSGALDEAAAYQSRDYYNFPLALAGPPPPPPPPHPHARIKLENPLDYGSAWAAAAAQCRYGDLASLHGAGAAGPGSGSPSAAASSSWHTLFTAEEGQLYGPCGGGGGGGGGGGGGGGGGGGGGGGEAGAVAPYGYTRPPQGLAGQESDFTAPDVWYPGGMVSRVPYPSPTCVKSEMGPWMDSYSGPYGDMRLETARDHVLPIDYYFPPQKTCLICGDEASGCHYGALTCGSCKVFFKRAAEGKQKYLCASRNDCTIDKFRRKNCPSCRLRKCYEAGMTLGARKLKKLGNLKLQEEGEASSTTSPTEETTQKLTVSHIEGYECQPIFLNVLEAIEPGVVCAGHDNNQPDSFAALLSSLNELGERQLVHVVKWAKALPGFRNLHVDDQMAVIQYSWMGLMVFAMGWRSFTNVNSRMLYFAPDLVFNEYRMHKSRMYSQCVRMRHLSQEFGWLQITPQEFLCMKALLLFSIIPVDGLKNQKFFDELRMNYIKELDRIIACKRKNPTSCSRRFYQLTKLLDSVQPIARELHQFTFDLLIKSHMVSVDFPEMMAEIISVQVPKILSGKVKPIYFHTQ

The target is the same in experiment [18]. As to the kind of experiment: qHTS assay to identify small molecule agonists of the androgen receptor (AR) signaling pathway using the MDA cell line (AID 743040; note: nearly all actives have a fitted effect of over 20% in size). The method, boiled down:
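Agonist activity is measured as luciferase luminescence in human MDA-kb2 cells whose MMTV reporter responds to both AR and GR. Compounds in DMSO incubate 16 h at 37C, 0% CO2, and ONE-Glo is read after 30 min.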

Experiment [19] shares this target. As to the kind of experiment: qHTS assay to identify small molecule antagonists of the androgen receptor (AR) signaling pathway using the MDA cell line (AID 743042; note: nearly all actives have a fitted effect of over 55% in size). Summed up:
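MDA-kb2 cells (human breast carcinoma, stably carrying an MMTV-luciferase reporter responsive to AR and GR) were plated at 3,000 cells/well and preincubated 5 hr at 37C, then given compound plus R1881 agonist for 16 h. ONE-Glo luminescence was read.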

Chain of Glucocorticoid receptor (Homo sapiens) (P04150 whole entry, looked up): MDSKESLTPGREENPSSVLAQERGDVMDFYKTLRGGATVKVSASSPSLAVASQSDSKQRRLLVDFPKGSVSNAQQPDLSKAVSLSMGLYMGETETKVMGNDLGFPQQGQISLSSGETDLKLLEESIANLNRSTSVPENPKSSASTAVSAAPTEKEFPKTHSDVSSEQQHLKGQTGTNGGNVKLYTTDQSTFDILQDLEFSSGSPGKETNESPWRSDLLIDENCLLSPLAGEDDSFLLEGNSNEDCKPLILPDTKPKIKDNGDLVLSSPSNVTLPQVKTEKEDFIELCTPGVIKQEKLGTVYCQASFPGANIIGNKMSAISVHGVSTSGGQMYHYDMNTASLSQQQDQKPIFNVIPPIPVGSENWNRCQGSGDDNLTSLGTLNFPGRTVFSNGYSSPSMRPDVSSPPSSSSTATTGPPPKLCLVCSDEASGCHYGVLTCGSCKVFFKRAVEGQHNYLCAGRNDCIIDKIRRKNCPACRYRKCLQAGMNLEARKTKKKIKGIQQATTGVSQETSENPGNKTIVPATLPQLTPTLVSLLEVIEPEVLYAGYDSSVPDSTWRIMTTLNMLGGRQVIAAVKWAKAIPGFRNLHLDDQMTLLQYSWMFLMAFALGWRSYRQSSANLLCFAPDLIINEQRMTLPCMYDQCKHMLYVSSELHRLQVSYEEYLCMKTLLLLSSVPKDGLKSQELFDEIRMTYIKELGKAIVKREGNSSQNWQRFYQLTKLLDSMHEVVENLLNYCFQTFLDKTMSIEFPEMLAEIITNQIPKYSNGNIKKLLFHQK

As for `CN(C)c1cccc(O)c1`, the result in [1], in experiment [3], in [4], in [5], in experiment [7] and in [8] was inactive. In addition, the Potency result in [2], in experiment [6], in experiment [9], in experiment [10], in experiment [11] and in experiment [12] was “inactive” each time. In addition, the Potency result in experiment [13] and in experiment [14] was “inactive” throughout.
For `O=C1N=C(O)CN1/N=C/c1ccc(-c2ccc([N+](=O)[O-])cc2)o1`, the call in [1], in experiment [3], in experiment [4], in experiment [5], in [7] and in [8] was inactive. The Potency entry in experiment [2], in experiment [6], in experiment [9], in [10], in [15] and in experiment [13] was “inactive” in each case. In addition, the Potency is 61.1 µM (active) in experiment [16]; “inactive and 68.6 µM (active)” in experiment [11]; 26.6 µM (active) and 27.3 µM (active) in [12].
On to `CCCCCCCCCCCCN`, for which the molecule was called inactive in experiment [1], in experiment [3], in experiment [4], in [5], in experiment [7] and in experiment [8]. Also, the Potency result in experiment [2], in [6], in experiment [9], in experiment [10] and in experiment [15] was “inactive” each time. Further, the Potency result in experiment [16] was “inactive and 15.4 µM (active)”; in experiment [11], “inactive and 21.7 µM (active)”; in experiment [12] it was “inactive and 19.3 µM (active)”; in experiment [13], “inactive and 54.9 µM (active)”.
On to `CCCCNC(N)=O`, for which the molecule was called inactive in experiment [1], in [3], in experiment [4], in [5], in experiment [7] and in experiment [8]. Further, the Potency entry in [2], in experiment [6], in experiment [9], in experiment [10], in experiment [16] and in experiment [11] was “inactive” in each case. The Potency result in experiment [12], in [13] and in experiment [14] was “inactive” throughout.
For the molecule `CC(C)Cc1ccccc1`, the molecule was classed as inactive in experiment [1], in experiment [3], in experiment [4], in experiment [5], in experiment [7] and in experiment [8]. Besides, the Potency entry in experiment [2], in [6], in experiment [9], in [10], in experiment [15] and in experiment [16] was “inactive” each time. In addition, the Potency result in [11], in experiment [12], in [13] and in experiment [14] was “inactive” in each case.
Turning to `CCCCCCCCCCC=CC1CC(=O)OC1=O` (configuration not stated), the outcome in [1], in [3], in [4], in experiment [5], in experiment [7] and in [8] was inactive. Moreover, the Potency entry in experiment [2], in experiment [6], in [9], in experiment [15], in [16] and in [12] was “inactive” throughout. The Potency entry in experiment [13] and in [14] was “inactive” throughout. Also, the Potency in experiment [10] is 15.6 µM (active) and 49 µM (active).
On to `OCC1CCCO1` (configuration not stated), for which the outcome in experiment [1], in experiment [3], in experiment [4], in experiment [5], in experiment [7] and in experiment [8] was inactive. For the same molecule, the call in [17], in experiment [18] and in experiment [19] was inactive. Besides, the Potency result in experiment [2], in experiment [6], in experiment [9], in [10], in experiment [16] and in experiment [11] was “inactive” in each case. Besides, the Potency result in experiment [12], in [13] and in [14] was “inactive” each time.
Regarding `OCC#CCO`, the molecule was called inactive in experiment [1], in [3], in experiment [4], in [5], in [7] and in [8]. Also, the Potency entry in experiment [2], in [9], in experiment [10], in experiment [13] and in [14] was “inactive” throughout. The Potency result in experiment [16] is “inactive and 54.5 µM (active)”; in experiment [11], “inactive and 54.5 µM (active)”; in experiment [12] it was “inactive and 48.6 µM (active)”.
